Results reported in PubChem BioAssay (EPA / NIEHS).
Results filed as inconclusive are left out. Active and inactive are the calls of the source. The calls were made as follows, unless noted: active = hit-call score of the fitted dose curve at least 0.9, where 1 is the maximum; inactive = score below 0.9.

What was measured:
[1] = ACEA_ER_80hr: ACEA Biosciences xCELLigence Real-Time Cell Analysis on Estrogen Receptor Agonism for Proliferation (AID 2282667; active = hit-call score of the fitted dose curve at least 0.9, where 1 is the maximum); details: T47D proliferation, impedance (xCELLigence), 80 h
In short: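 Real-time impedance growth kinetics of human T-47D breast cells read 80 h after dosing, gain-of-signal fitted relative to DMSO. Compounds: 1:4 serial series, top final concentration 100 uM, n = 2.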

[2] = APR_HepG2_CellCycleArrest_24hr: Apredica 24-hour HepG2 Assay for Cell Cycle Arrest (AID 2282905); details: imaging, actives raise or lower the signal;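 also: cell cycle arrest scored as ratio of 2N to 4N nuclear DNA content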
In short: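 HepG2 cells were exposed to compounds at 0.39–200 uM (ten concentrations, duplicate) in 0.5% v/v DMSO for 24 hr. After formaldehyde fixation and Triton permeabilization, Hoechst 33342-stained nuclei were imaged at 20x; DNA content was quantified, with bidirectional fitting against DMSO.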

[3] = APR_HepG2_NuclearSize_24hr: Apredica 24-hour HepG2 Assay for Nuclear Size (AID 2282907); details: high-content imaging, actives raise or lower the signal
In short: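 HepG2 human liver cells were exposed for 24 hr to compounds at 0.39–200 uM (ten concentrations, duplicate) in 0.5% v/v DMSO. They were then formaldehyde-fixed, Triton-permeabilized and Hoechst 33342-stained, and nuclear diameter was imaged at 20x. Bidirectional fits were made against DMSO.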

[4] = APR_HepG2_CellLoss_24hr: Apredica 24-hour HepG2 Assay for Cell Loss (AID 2282908); details: high-content imaging;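 as to AC50: fit in both directions so a hit may be cell loss or gain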
In short: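 Compounds were tested at 0.39–200 uM in duplicate with 0.5% v/v DMSO final. Cells were then fixed in 3.7% formaldehyde, Hoechst 33342 nuclei were imaged at 20x by HCS, and cell number was fitted bidirectionally against DMSO.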

[5] = APR_HepG2_MicrotubuleCSK_24hr: Apredica 24-hour HepG2 Assay for Microtubule CSK Stabilty (AID 2282909); details: HepG2 microtubule cytoskeleton imaging, actives raise or lower the signal
In short: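 HepG2 cells exposed 24 h to compounds at 0.39–200 uM (duplicate, 0.5% v/v DMSO final), then fixed, permeabilized and immunostained for alpha-tubulin with Hoechst 33342. Cytoskeleton imaged at 20x; bidirectional fit versus DMSO baseline.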

[6] = APR_HepG2_MitoticArrest_24hr: Apredica 24-hour HepG2 Assay for Mitotic Arrest (AID 2282910); details: high-content imaging, actives raise or lower the signal
In short: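 Compounds are dosed onto HepG2 cells across ten concentrations up to 200 uM for 24 hr. Cells are then fixed in 3.7% formaldehyde, permeabilised, and labelled for phospho-histone H3 and nuclei; images are scored by cell cycle analysis and fitted bidirectionally relative to DMSO.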

[7] = APR_HepG2_MitoMembPot_24hr: Apredica 24-hour HepG2 Assay for Mitochondrial Membrane Potential (AID 2282911); details: imaging, actives raise or lower the signal
In short: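 Mitochondrial membrane potential imaged via MitoTracker Red CMXRos (250 nM, 30 min pre-fixation) in fixed HepG2 cells with Hoechst nuclear identification. Ten concentrations 0.39–200 uM, 24 h treatment, 0.5% DMSO; CCCP as positive control.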

[8] = APR_HepG2_MitoMass_24hr: Apredica 24-hour HepG2 Assay for Mitochondrial Mass (AID 2282912); details: high-content imaging, actives raise or lower the signal
In short: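 Human HepG2 liver cells were exposed for 24 hr to compounds at 0.39–200 uM (duplicates, 0.5% v/v DMSO final). They were stained live with 250 nM MitoTracker Red CMXRos for 30 min, fixed in 3.7% formaldehyde, and imaged by HCS fluorescence; signals were fitted bidirectionally against DMSO.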

[9] = APR_HepG2_p53Act_24hr: Apredica 24-hour HepG2 Assay for p53 Activation (AID 2282913); details: high-content imaging, actives raise or lower the signal;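 also: p53 protein immunofluorescence averaged per cell in HepG2 with Hoechst nuclei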
In short: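 Fluorescence imaging of formaldehyde-fixed HepG2 cells labelled for p53 and with Hoechst, 24 h after dosing (0.39–200 uM, duplicate wells, 0.5% v/v DMSO). Signal fitted in both directions relative to DMSO.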

[10] = APR_HepG2_CellCycleArrest_72hr: Apredica 72-hour HepG2 Assay for Cell Cycle Arrest (AID 2282914); details: high-content imaging, actives raise or lower the signal
In short: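 Read-out: nuclear DNA content from Hoechst 33342 high-content imaging (20x, six fields/well) after 3.7% formaldehyde fixation, fitted bidirectionally against DMSO. Treatment was 72 h in HepG2, ten concentrations 0.39–200 uM, duplicate, 0.5% DMSO.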

Measured: AC50

NS(=O)(=O)c1cc2c(cc1Cl)NCNS2(=O)=O
inactive: [1] | [2] | [3] | [4] | [5] | [6] | [7] | [8] | [9] | [10]

CCCCCCOCCO
inactive: [1] | [2] | [3] | [4] | [5] | [6] | [7] | [8] | [9] | [10]

Cc1cc(=O)[nH]c(=S)[nH]1
inactive: [1] | [2] | [3] | [4] | [5] | [6] | [7] | [8] | [9] | [10]

COc1ccc(S(=O)(=O)N2C(=O)[C@@](c3ccccc3OC)(N3C[C@H](O)C[C@H]3C(=O)N(C)C)c3cc(Cl)ccc32)c(OC)c1
active: [2] 86.2 µM | [3] 93.2 µM | [4] 92.4 µM | [6] 63 µM | [8] 78.1 µM | [9] 68.6 µM
inactive: [1] | [5] | [7] | [10]

Cc1ccc2ncccc2c1
inactive: [1] | [2] | [3] | [4] | [5] | [6] | [7] | [8] | [9] | [10]

CC=Cc1ccc(O)c(OC)c1
active: [2] 105 µM
inactive: [1] | [3] | [4] | [5] | [6] | [7] | [8] | [9] | [10]

CN1CCCC1=O
inactive: [1] | [2] | [3] | [4] | [5] | [6] | [7] | [8] | [9] | [10]

COc1ccc(C)cc1N
inactive: [1] | [2] | [3] | [4] | [5] | [6] | [7] | [8] | [9] | [10]

CCCCCCCCCCCCCCCC
inactive: [1] | [2] | [3] | [4] | [5] | [6] | [7] | [8] | [9] | [10]

C=CCc1ccc(O)c(OC)c1
inactive: [1] | [2] | [3] | [4] | [5] | [6] | [7] | [8] | [9] | [10]

C=CCOC(=O)c1ccccc1C(=O)OCC=C
inactive: [1] | [2] | [3] | [4] | [5] | [6] | [7] | [8] | [9] | [10]

COc1cc(/C=C/C(=O)CC(=O)/C=C/c2ccc(O)c(OC)c2)ccc1O
inactive: [1] | [2] | [3] | [5] | [8] | [10]
active: [4] 38 µM | [6] 56.1 µM | [7] 48 µM | [9] 84.6 µM

O=[N+]([O-])C(CO)(CO)CO
inactive: [1] | [2] | [3] | [4] | [5] | [6] | [7] | [8] | [9] | [10]

COCCOCCOC
inactive: [1] | [2] | [3] | [4] | [5] | [6] | [7] | [8] | [9] | [10]

CC1(C)CC(N=C=O)CC(C)(CN=C=O)C1 (stereo not given)
active: [10] 92.5 µM
inactive: [1] | [2] | [3] | [4] | [5] | [6] | [7] | [8] | [9]

Cc1cccc(Nc2cc(Cl)nc(SCC(=O)O)n2)c1C
inactive: [1] | [2] | [3] | [4] | [5] | [6] | [7] | [8] | [9] | [10]

Cc1cccc([N+](=O)[O-])c1C
inactive: [1] | [2] | [3] | [4] | [5] | [6] | [7] | [8] | [9] | [10]

CCOC(=O)C(C)(C)Oc1ccc(Cl)cc1
inactive: [1] | [2] | [3] | [5] | [6] | [8] | [9] | [10]
active: [4] 115 µM | [7] 121 µM

O=C(O)Cc1ccccc1Nc1c(Cl)cccc1Cl
inactive: [2] | [3] | [4] | [5] | [6] | [7] | [8] | [9] | [10]
active: [1] 50 µM

CC(CO)OC(C)CO (stereo not given) (tested in a mixture with another compound)
inactive: [1] | [2] | [3] | [4] | [5] | [6] | [7] | [8] | [9] | [10]

CCOc1ccc2c(c1)C(C)=CC(C)(C)N2
inactive: [1] | [2] | [3] | [4] | [5] | [6] | [7] | [8] | [9] | [10]

Clc1cc(Cl)c(Cl)cc1Cl
inactive: [1] | [2] | [3] | [4] | [5] | [6] | [7] | [8] | [9] | [10]

CCCCC(CC)COC(=O)CC(C(=O)OCC(CC)CCCC)S(=O)(=O)O (stereo not given)
inactive: [1] | [2] | [3] | [5] | [7] | [8] | [10]
active: [4] 126 µM | [6] 105 µM | [9] 104 µM
